{"source": "paper PMC11995724", "about": "“Antibiotic target discovery by integrated phenotypic and activity-based profiling of electrophilic fragments” (Cell chemical biology, 2025)", "note": "Out of some 3,200 compounds screened, about 75 (2%) showed an effect of 50% or more. This excerpt belongs to a sample that is enriched for strong results."}
{"tested_on": "T1, S. aureus MSSA476", "T1 construct": "MSSA476", "parameters": "species or system S. aureus MSSA476 (TSB) or V. cholerae SAD30 (LB); 384-well bacterial growth screen at 25 uM, OD600 relative to DMSO control", "settings": "relative growth, OD600, TSB; 25 µM; inhibitor", "units": {"% of control remaining": "%"}}
{"smiles": "Cc1cc(C(=O)CCl)c(F)cc1F", "note": "[10-O03, 2-chloro-1-(2,4-difluoro-5-methylphenyl)ethan-1-one]", "% of control remaining": 143.438}
{"smiles": "CC(Cl)C(=O)N[C@@H]1CCc2c(C#N)cccc21", "note": "(stereo partly drawn) [6-P14, 2-chloro-N-[(1R)-4-cyano-2,3-dihydro-1H-inden-1-yl]propanamide]", "% of control remaining": 122.927}
{"smiles": "CC(Cl)C(=O)C=C1N(C)c2ccccc2C1(C)C", "note": "(stereo not drawn) [10-J22, 3-chloro-1-(1,3,3-trimethyl-2,3-dihydro-1H-indol-2-ylidene)butan-2-one]", "% of control remaining": 134.063}
{"smiles": "O=C(CCl)N1CCOc2c1cccc2C(F)(F)F", "note": "[5-G08, 2-chloro-1-[8-(trifluoromethyl)-3,4-dihydro-2H-1,4-benzoxazin-4-yl]ethan-1-one]", "% of control remaining": 0.3643}
{"smiles": "C=CC(=O)N1CCC(C(=O)NCc2ncnn2CC)CC1", "note": "[3-P03, N-[(1-ethyl-1H-1,2,4-triazol-5-yl)methyl]-1-(prop-2-enoyl)piperidine-4-carboxamide]", "% of control remaining": 135.829}
{"smiles": "O=C(CCl)N1N=C(c2cccc(F)c2)CC1c1cccs1", "note": "(stereo not drawn) [4-E22, 2-chloro-1-[3-(3-fluorophenyl)-5-(thiophen-2-yl)-4,5-dihydro-1H-pyrazol-1-yl]ethan-1-one]", "% of control remaining": 121.582}
{"smiles": "Cc1ccc(C=C(C#N)C(=O)Nc2ccccc2Cl)s1", "note": "[9-C22, N-(2-chlorophenyl)-2-cyano-3-(5-methylthiophen-2-yl)prop-2-enamide]", "% of control remaining": 83.2959}
{"smiles": "CC(Cl)C(=O)Nc1ccc(S(N)(=O)=O)cc1", "note": "(stereo not drawn) [6-B06, 2-chloro-N-(4-sulfamoylphenyl)propanamide]", "% of control remaining": 82.2927}
{"smiles": "N#CC(=Cc1ccc(C(F)(F)F)cc1)C(=O)Nc1ccccc1", "note": "[9-I04, 2-cyano-N-phenyl-3-[4-(trifluoromethyl)phenyl]prop-2-enamide]", "% of control remaining": 99.7753}
{"smiles": "N#Cc1ccc(C(=O)CCl)cc1", "note": "[10-F10, 4-(2-chloroacetyl)benzonitrile]", "% of control remaining": 52.5}
{"smiles": "O=C1C=CC(=O)N1c1ccc(SC(F)F)cc1", "note": "[10-A18, 1-{4-[(difluoromethyl)sulfanyl]phenyl}-2,5-dihydro-1H-pyrrole-2,5-dione]", "% of control remaining": 29.6875}
{"smiles": "C=CC(=O)N(C)Cc1cn(C)nc1C(C)C", "note": "[3-F15, N-methyl-N-{[1-methyl-3-(propan-2-yl)-1H-pyrazol-4-yl]methyl}prop-2-enamide]", "% of control remaining": 119.808}
{"smiles": "O=C(CCl)NSc1ccc([N+](=O)[O-])cc1", "note": "[4-P13, 2-chloro-N-[(4-nitrophenyl)sulfanyl]acetamide]", "% of control remaining": 1.906}
{"smiles": "O=C(CCl)NCCS(=O)(=O)N1CCc2ccccc21", "note": "[6-H04, 2-chloro-N-[2-(2,3-dihydro-1H-indole-1-sulfonyl)ethyl]acetamide]", "% of control remaining": 86.0488}
{"smiles": "CCN(CC(=O)NC1CCS(=O)(=O)C1)C(=O)CCl", "note": "(stereo not drawn) [4-I19, 2-chloro-N-{[(1,1-dioxo-1lambda6-thiolan-3-yl)carbamoyl]methyl}-N-ethylacetamide]", "% of control remaining": 127.68}
{"smiles": "CC(C)N(c1ccccc1)c1ccc(NC(=O)CCl)cc1", "note": "[6-I17, 2-chloro-N-{4-[phenyl(propan-2-yl)amino]phenyl}acetamide]", "% of control remaining": 116.78}
{"smiles": "O=C1C=CC(=O)N1CCc1ccc(F)cc1", "note": "[10-C21, 1-[2-(4-fluorophenyl)ethyl]-2,5-dihydro-1H-pyrrole-2,5-dione]", "% of control remaining": 70.9375}
{"smiles": "O=C(CCl)c1c(-c2ccccc2)[nH]c2ccccc12", "note": "[10-E05, 2-chloro-1-(2-phenyl-1H-indol-3-yl)ethan-1-one]", "% of control remaining": 159.063}
{"smiles": "O=C(CCl)N(Cc1ccc(F)cc1)C1CCCCC1", "note": "[4-I13, 2-chloro-N-cyclohexyl-N-[(4-fluorophenyl)methyl]acetamide]", "% of control remaining": 87.6608}
{"smiles": "Cc1cc(CN(C(=O)CCl)c2csnc2C)cs1", "note": "[5-C12, 2-chloro-N-(3-methyl-1,2-thiazol-4-yl)-N-[(5-methylthiophen-3-yl)methyl]acetamide]", "% of control remaining": 105.282}
{"smiles": "Cc1cccc(CC(=O)CCl)c1", "note": "[10-I19, 1-chloro-3-(3-methylphenyl)propan-2-one]", "% of control remaining": 130.938}
{"smiles": "COc1ccc(-c2csc(NC(=O)CCl)n2)c(OC)c1", "note": "[4-F12, 2-chloro-N-[4-(2,4-dimethoxyphenyl)-1,3-thiazol-2-yl]acetamide]", "% of control remaining": 83.4683}
{"smiles": "COc1ccccc1N1C(=O)C=CC1=O", "note": "[10-O10, 1-(2-methoxyphenyl)-2,5-dihydro-1H-pyrrole-2,5-dione]", "% of control remaining": 118.438}
{"smiles": "O=C(CCl)c1ccc2c(c1)-c1ccccc1C2", "note": "[10-H17, 2-chloro-1-(9H-fluoren-3-yl)ethan-1-one]", "% of control remaining": 1.875}
{"smiles": "CNS(=O)(=O)c1cc(NC(=O)CCl)ccc1C", "note": "[6-M07, 2-chloro-N-[4-methyl-3-(methylsulfamoyl)phenyl]acetamide]", "% of control remaining": 112.341}
{"smiles": "Cc1ccc(C=C(C#N)C(=O)NC2CCCCC2)cc1C", "note": "[8-G10, 2-cyano-N-cyclohexyl-3-(3,4-dimethylphenyl)prop-2-enamide]", "% of control remaining": 108.216}
{"smiles": "Cc1ccc(C2=NN(C(=O)CCl)C(c3cccs3)C2)cc1", "note": "(stereo not drawn) [4-O22, 2-chloro-1-[3-(4-methylphenyl)-5-(thiophen-2-yl)-4,5-dihydro-1H-pyrazol-1-yl]ethan-1-one]", "% of control remaining": 88.0419}
{"smiles": "Cc1ccc(-n2c(C)cc(C(=O)CCl)c2C)cc1F", "note": "[10-C06, 2-chloro-1-[1-(3-fluoro-4-methylphenyl)-2,5-dimethyl-1H-pyrrol-3-yl]ethan-1-one]", "% of control remaining": -0.3125}
{"smiles": "O=C(CCl)c1ccc(Oc2ccccc2)cc1", "note": "[10-G20, 2-chloro-1-(4-phenoxyphenyl)ethan-1-one]", "% of control remaining": -0.625}
{"smiles": "CCCCNC(=O)C(C#N)=Cc1cccc(Cl)c1Cl", "note": "[9-H11, N-butyl-2-cyano-3-(2,3-dichlorophenyl)prop-2-enamide]", "% of control remaining": 71.0112}
